Several values for one entry are separate records, joined by “and”; a condition that tells them apart may be missing. Identical values can stand only once. The whole screen tested about 5,500 compounds, of which about 2,000 (36%) were called active. Roughly 18% stayed inconclusive and do not appear here. No stated cut-off is given here; in the data, active means normalized growth mostly below about 0.91 (no sharp cut-off); inconclusive means no clear call, values can overlap the other calls; inactive means mostly above about 0.92. The list shows a part of the results.
Test: chemical genetic growth profiling, strain panel (AID 1159580);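 further: tested at 20 µM; growth read once vehicle control cultures reached saturation at 30 °C; 1 = growth at the plate median or of vehicle wells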
Conditions: growth OD

Measured: normalized growth

Cn1c(=O)[nH]c2ncn(C)c2c1=O
active: S. cerevisiae deletion strains, locus YNL248C, strain rpa49, stronger effect = lower value 0.874
inactive: S. cerevisiae deletion strains, locus YJR043C, strain POL32, stronger effect = lower value 1.02 | S. cerevisiae deletion strains, locus YJR075W, strain HOC1, stronger effect = lower value 1.01 and 1 | S. cerevisiae deletion strains, locus YKL009W, strain mrt4, stronger effect = lower value 1.03 | S. cerevisiae deletion strains, locus YKL068W, stronger effect = lower value 0.988 | S. cerevisiae deletion strains, locus YKL085W, strain MDH1 (second series), stronger effect = lower value 0.993 | S. cerevisiae deletion strains, locus YKL085W, strain MDH1, stronger effect = lower value 0.993 | S. cerevisiae deletion strains, locus YKL160W, strain elf1, stronger effect = lower value 1.02 | S. cerevisiae deletion strains, locus YKL190W, strain CNB1, stronger effect = lower value 1.01 | S. cerevisiae deletion strains, locus YKR001C, strain vps1, stronger effect = lower value 0.997 | S. cerevisiae deletion strains, locus YKR026C, strain gcn3, stronger effect = lower value 0.964 | S. cerevisiae deletion strains, locus YKR091W, strain srl3, stronger effect = lower value 0.98 | S. cerevisiae deletion strains, locus YLL001W, strain dnm1, stronger effect = lower value 0.988 | S. cerevisiae deletion strains, locus YLL026W, stronger effect = lower value 0.989 | S. cerevisiae deletion strains, locus YLL041C, strain sdh2, stronger effect = lower value 0.978 | S. cerevisiae deletion strains, locus YLR027C, strain aat2, stronger effect = lower value 1 | S. cerevisiae deletion strains, locus YLR039C, strain RIC1, stronger effect = lower value 1.02 | S. cerevisiae deletion strains, locus YLR058C, strain SHM2, stronger effect = lower value 1.01 | S. cerevisiae deletion strains, locus YLR102C, strain apc9, stronger effect = lower value 0.995 | S. cerevisiae deletion strains, locus YLR221C, strain rsa3, stronger effect = lower value 0.943 | S. cerevisiae deletion strains, locus YLR258W, strain gsy2, stronger effect = lower value 0.993 | S. cerevisiae deletion strains, locus YLR262C, strain YPT6 (second series), stronger effect = lower value 0.983 | S. cerevisiae deletion strains, locus YLR262C, strain YPT6, stronger effect = lower value 1.03 | S. cerevisiae deletion strains, locus YLR268W, strain sec22, stronger effect = lower value 0.988 | S. cerevisiae deletion strains, locus YLR320W, strain mms22, stronger effect = lower value 0.97 | S. cerevisiae deletion strains, locus YLR330W, strain CHS5, stronger effect = lower value 1.01 | S. cerevisiae deletion strains, locus YLR342W, strain FKS1 (second series), stronger effect = lower value 1.03 | S. cerevisiae deletion strains, locus YLR342W, strain FKS1, stronger effect = lower value 0.975 | S. cerevisiae deletion strains, locus YLR357W, strain rsc2, stronger effect = lower value 0.97 | S. cerevisiae deletion strains, locus YLR370C, strain arc18, stronger effect = lower value 0.966 | S. cerevisiae deletion strains, locus YLR371W, strain rom2, stronger effect = lower value 0.986 | S. cerevisiae deletion strains, locus YLR384C, strain iki3, stronger effect = lower value 0.97 | S. cerevisiae deletion strains, locus YLR418C, strain cdc73, stronger effect = lower value 1 | S. cerevisiae deletion strains, locus YML016C, strain PPZ1, stronger effect = lower value 1.01 | S. cerevisiae deletion strains, locus YML032C, strain rad52, stronger effect = lower value 0.995 | S. cerevisiae deletion strains, locus YML120C, strain ndi1, stronger effect = lower value 0.995 | S. cerevisiae deletion strains, locus YML124C, strain tub3, stronger effect = lower value 0.993 | S. cerevisiae deletion strains, locus YMR058W, strain fet3, stronger effect = lower value 0.981 | S. cerevisiae deletion strains, locus YMR078C, strain ctf18, stronger effect = lower value 0.984 | S. cerevisiae deletion strains, locus YMR125W, strain sto1, stronger effect = lower value 0.987 | S. cerevisiae deletion strains, locus YMR129W, stronger effect = lower value 0.984 | S. cerevisiae deletion strains, locus YMR205C, strain PFK2, stronger effect = lower value 0.995 | S. cerevisiae deletion strains, locus YMR223W, strain ubp8, stronger effect = lower value 1.01 | S. cerevisiae deletion strains, locus YMR231W, strain pep5, stronger effect = lower value 0.961 | S. cerevisiae deletion strains, locus YMR263W, strain SAP30, stronger effect = lower value 1.01 and 0.996 | S. cerevisiae deletion strains, locus YMR307W, strain GAS1, stronger effect = lower value 1.06 and 0.981 | S. cerevisiae deletion strains, locus YNL067W, strain RPL9B, stronger effect = lower value 1.01 | S. cerevisiae deletion strains, locus YNL071W, strain lat1, stronger effect = lower value 0.974 | S. cerevisiae deletion strains, locus YNL128W, strain TEP1, stronger effect = lower value 1.02 | S. cerevisiae deletion strains, locus YNL153C, strain GIM3, stronger effect = lower value 1.01 and 0.984 | S. cerevisiae deletion strains, locus YNL175C, strain NOP13, stronger effect = lower value 0.997 | S. cerevisiae deletion strains, locus YNL197C, strain WHI3, stronger effect = lower value 0.995 | S. cerevisiae deletion strains, locus YNL209W, strain ssb2, stronger effect = lower value 0.99 | S. cerevisiae deletion strains, locus YNL224C, strain SQS1, stronger effect = lower value 0.99 | S. cerevisiae deletion strains, locus YNL233W, strain BNI4, stronger effect = lower value 1.01 | S. cerevisiae deletion strains, locus YNL250W, strain rad50, stronger effect = lower value 0.994 | S. cerevisiae deletion strains, locus YNL271C, strain bni1, stronger effect = lower value 0.993 | S. cerevisiae deletion strains, locus YNL298W, strain CLA4, stronger effect = lower value 1 | S. cerevisiae deletion strains, locus YNL307C, strain MCK1, stronger effect = lower value 1.01 | S. cerevisiae deletion strains, locus YNL322C, strain KRE1 (second series), stronger effect = lower value 0.989 | S. cerevisiae deletion strains, locus YNL322C, strain KRE1, stronger effect = lower value 1 and 1.01 | S. cerevisiae deletion strains, locus YNR049C, strain mso1, stronger effect = lower value 0.974 | S. cerevisiae deletion strains, locus YNR052C, strain pop2, stronger effect = lower value 0.992 | S. cerevisiae deletion strains, locus YOL006C, strain TOP1, stronger effect = lower value 1.04 | S. cerevisiae deletion strains, locus YOL012C, strain htz1 0.946 | S. cerevisiae deletion strains, locus YOL147C, strain pex11, stronger effect = lower value 0.988 | S. cerevisiae deletion strains, locus YOR001W, strain rrp6, stronger effect = lower value 0.925 | S. cerevisiae deletion strains, locus YOR061W, strain CKA2, stronger effect = lower value 1.01 | S. cerevisiae deletion strains, locus YOR069W, strain VPS5, stronger effect = lower value 1.01 | S. cerevisiae deletion strains, locus YOR070C, strain gyp1, stronger effect = lower value 0.985 | S. cerevisiae deletion strains, locus YOR080W, strain dia2, stronger effect = lower value 0.977 | S. cerevisiae deletion strains, locus YOR083W, strain WHI5 (second series), stronger effect = lower value 1.02 | S. cerevisiae deletion strains, locus YOR083W, strain WHI5, stronger effect = lower value 1.03 | S. cerevisiae deletion strains, locus YOR106W, strain vam3, stronger effect = lower value 1.01 | S. cerevisiae deletion strains, locus YOR136W, strain idh2, stronger effect = lower value 0.995 | S. cerevisiae deletion strains, locus YOR144C, strain elg1, stronger effect = lower value 0.98 | S. cerevisiae deletion strains, locus YOR184W, strain ser1, stronger effect = lower value 0.991 | S. cerevisiae deletion strains, locus YOR265W, strain rbl2, stronger effect = lower value 0.974 | S. cerevisiae deletion strains, locus YOR270C, strain vph1, stronger effect = lower value 0.971 | S. cerevisiae deletion strains, locus YOR290C, strain snf2, stronger effect = lower value 1.01 | S. cerevisiae deletion strains, locus YOR316C, strain cot1, stronger effect = lower value 0.987 | S. cerevisiae deletion strains, locus YPL051W, strain arl3, stronger effect = lower value 0.982 | S. cerevisiae deletion strains, locus YPL055C, strain LGE1, stronger effect = lower value 1.04 | S. cerevisiae deletion strains, locus YPL078C, strain atp4, stronger effect = lower value 1.01 | S. cerevisiae deletion strains, locus YPL106C, strain sse1, stronger effect = lower value 0.984 | S. cerevisiae deletion strains, locus YPL240C, strain hsp82, stronger effect = lower value 0.971 | S. cerevisiae deletion strains, locus YPL241C, strain CIN2, stronger effect = lower value 1.01 | S. cerevisiae deletion strains, locus YPR119W, strain clb2, stronger effect = lower value 0.983 | S. cerevisiae deletion strains, locus YPR141C, strain kar3, stronger effect = lower value 0.987 | S. cerevisiae deletion strains, locus YPR163C, strain tif3, stronger effect = lower value 0.977 | S. cerevisiae deletion strains, locus YPR167C, strain met16, stronger effect = lower value 0.994 | S. cerevisiae deletion strains, strain wtn01, stronger effect = lower value 0.992 | S. cerevisiae strains, strain wild type, stronger effect = lower value 1
